The values below come from ChEMBL document CHEMBL4513146, “CO-ADD screening of Karazin Kharkiv National University (Ukraine) compounds”.

In one test the test system is Klebsiella pneumoniae. As to conditions: Concentration 32 ug.mL-1;; ASSAY_TEST Inhibition of Bacterial Growth; detection method Absorption (OD600); MEDIA CAMHB; plate type 384well; NBS; CORNING #3640; time 18 hr.
The next test relates to Candida albicans. The following applies: Concentration 32 ug.mL-1; ASSAY_TEST Inhibition of Fungal Growth; detection method Absorption (OD530).
A further test relates to Cryptococcus neoformans. The following applies: Concentration 32 ug.mL-1; ASSAY_TEST Inhibition of Fungal Growth; detection method Resazurin; Absorption (OD600-OD570); plate type 384well; NBS; CORNING #3640. Background: Alamar Blue is a resazurin reagent that responds to reducing activity.

Entries with a potency or affinity are not part of this list.

For the molecule `Cc1nnc2c(=O)n(CC(=O)Nc3ccc(F)cc3)c3ccccc3n12`, the Inhibition (commonly the change of the read-out against control, counted positive when it falls) in the test with Klebsiella pneumoniae is given as 10.46%; with Candida albicans, 0.41%; in the test on Cryptococcus neoformans, -6.03%.

As to `COc1ccc(CN(c2ccc(F)cc2)S(=O)(=O)c2cccn3c(C)nnc23)cc1`, the values for the Inhibition in the test on Klebsiella pneumoniae, in the test with Candida albicans and in the test on Cryptococcus neoformans were 13.21%, 1.16% and -6.38%, respectively.

On to `Cc1ccc(Sc2nccn3c(=O)n(CC(=O)Nc4cccc(Cl)c4)nc23)c(C)c1`, for which the Inhibition is on record as 8.68% in the test on Klebsiella pneumoniae, 4.74% with Candida albicans and -21.78% with Cryptococcus neoformans.

For `COc1cccc(-n2ccn3c(SCC(=O)Nc4ccc(C(C)C)cc4)nnc3c2=O)c1`, the Inhibition is -7.28% in the test with Klebsiella pneumoniae, 18.36% in the test on Candida albicans and -10.59% in the test with Cryptococcus neoformans.

Regarding `CCCCOc1ccc(-c2cc3c4nnc(SCC(=O)Nc5ccccc5F)n4ccn3n2)cc1`, the figures for the Inhibition in the test on Klebsiella pneumoniae, in the test with Candida albicans and with Cryptococcus neoformans were -0.1%, 7.26% and -10.98%, respectively.

Turning to `O=c1c2sccc2n2c(=O)n(Cc3cccc(Cl)c3)nc2n1Cc1cccs1`, the Inhibition in the test with Klebsiella pneumoniae is listed as 3.75%; with Candida albicans it was 61.44%; in the test with Cryptococcus neoformans it was -14.34%.

Take `COc1ccc(N(Cc2cccc(OC)c2)S(=O)(=O)c2ccc3nnc(C)n3c2)cc1`: the results for the Inhibition with Klebsiella pneumoniae, in the test with Candida albicans and in the test on Cryptococcus neoformans were 9.44%, 0.91% and -1.64%, respectively.

For the molecule `COc1ccc(NC(=O)CSc2nnc3c(=O)n(-c4cccc(OC)c4)ccn23)cc1`, the values for the Inhibition in the test with Klebsiella pneumoniae, in the test with Candida albicans and in the test on Cryptococcus neoformans were 5.61%, 2.12% and -13.19%, respectively.

Take `CCOc1ccccc1NC(=O)Cn1nc2c(Oc3cccc(OC)c3)nccn2c1=O`: the Inhibition in the test with Klebsiella pneumoniae was 8.86%; in the test on Candida albicans, 0.7%; with Cryptococcus neoformans, -8.27%.

Take `Cc1ccc(-c2cc3c4nn(CC(=O)Nc5ccc(F)cc5)c(=O)n4ccn3n2)cc1C`: the Inhibition in the test on Klebsiella pneumoniae is -3.72%; in the test on Candida albicans it was 22.53%; with Cryptococcus neoformans, -20.65%.

For the molecule `CC(=O)c1ccc(NC(=O)Cn2nc3c(Sc4ccc(C)cc4C)nccn3c2=O)cc1`, the Inhibition with Klebsiella pneumoniae was -3.02%; in the test on Candida albicans, 1.94%; in the test with Cryptococcus neoformans it was -20.51%.

Turning to `COc1cccc(NC(=O)Cn2nc3c(Sc4ccccc4)nccn3c2=O)c1`, the Inhibition with Klebsiella pneumoniae is given as 2.45%; in the test on Candida albicans, 7.99%; in the test with Cryptococcus neoformans, -6.51%.

Consider `COc1ccc(NC(=O)Cn2nc3c(Oc4cccc(OC)c4)nccn3c2=O)cc1`, for which the Inhibition is 3.68% in the test on Klebsiella pneumoniae, 3.75% in the test with Candida albicans and -7.1% in the test with Cryptococcus neoformans.

As to `Cc1ccc(-c2cc3c4nn(CC(=O)Nc5cc(F)ccc5C)c(=O)n4ccn3n2)cc1C`, the Inhibition is on record as 2.94% in the test with Klebsiella pneumoniae, -1.13% with Candida albicans and -10.17% in the test on Cryptococcus neoformans.

With `CCc1nnc2c(SCC(=O)Nc3ccc(C)cc3Cl)nc3ccccc3n12`, the values for the Inhibition in the test with Klebsiella pneumoniae, with Candida albicans and in the test on Cryptococcus neoformans were 11.28%, 1.59% and -8.66%, respectively.

`Cc1ccc(C)c(C(=O)CSc2nnc3c(=O)n(-c4ccc(F)c(F)c4)ccn23)c1`: the Inhibition is on record as 16.06% with Klebsiella pneumoniae, 4.02% in the test on Candida albicans and -10.11% in the test on Cryptococcus neoformans.

With `COc1ccc(NC(=O)Cn2nc3c(SCc4ccc(Cl)cc4)nccn3c2=O)cc1`, the Inhibition in the test with Klebsiella pneumoniae is listed as 5.73%; in the test with Candida albicans, -0.37%; in the test with Cryptococcus neoformans it was -4.83%.

As for `Cc1cc(C)c(NC(=O)Cn2nc3ccc(SCc4ccc(Cl)cc4)nn3c2=O)c(C)c1`, the Inhibition is 3.59% in the test on Klebsiella pneumoniae, 6.58% in the test on Candida albicans and -25.9% with Cryptococcus neoformans.

As for `Cc1ccc(Sc2nccn3c(=O)n(CC(=O)Nc4ccc(Br)cc4)nc23)c(C)c1`, the Inhibition with Klebsiella pneumoniae is given as 5.96%; in the test with Candida albicans it was -1.11%; in the test on Cryptococcus neoformans, -6.8%.

For `COc1cccc(Oc2nccn3c(=O)n(CC(=O)Nc4ccc5c(c4)OCO5)nc23)c1`, the Inhibition with Klebsiella pneumoniae is 7.21%; in the test on Candida albicans, 1.19%; in the test with Cryptococcus neoformans, -8.5%.

Regarding `CCOc1ccc(-n2ccn3c(SCC(N)=O)nnc3c2=O)cc1`, the values for the Inhibition with Klebsiella pneumoniae, in the test on Candida albicans and in the test with Cryptococcus neoformans were 16.24%, 1.43% and -5.27%, respectively.

With `NC(=O)C1CCN(C(=O)CCc2nnc3c(N4CCCCC4)nc4ccccc4n23)CC1`, the Inhibition is 15.2% in the test with Klebsiella pneumoniae, 1.8% with Candida albicans and -5.85% in the test with Cryptococcus neoformans.

For the molecule `Cc1cccc(C)c1NC(=O)Cn1nc2n(C)c(=O)c3c(c(-c4ccccc4)cn3C)n2c1=O`, the Inhibition was 10.1% with Klebsiella pneumoniae, 0.83% in the test with Candida albicans and -9.16% with Cryptococcus neoformans.

`Cc1c(Cl)cccc1-n1ccn2c(=O)n(Cc3ccc(Cl)cc3)nc2c1=O`: the Inhibition in the test with Klebsiella pneumoniae is 2.87%; with Candida albicans, 1.02%; with Cryptococcus neoformans, -15.09%.

Turning to `O=c1n(Cc2cc(F)cc(F)c2)nc2ccc(-c3ccccc3)nn12`, the Inhibition in the test with Klebsiella pneumoniae is 18.79%; with Candida albicans, 0.55%; with Cryptococcus neoformans, -16.53%.

For `COc1cccc(-n2ccn3c(SCC(=O)c4ccc(Br)cc4)nnc3c2=O)c1`, the Inhibition in the test with Klebsiella pneumoniae is recorded as 9.61%; in the test on Candida albicans, 5.24%; in the test on Cryptococcus neoformans it was -5.95%.

In the case of `Cc1cc(C)cc(NC(=O)Cn2nc3c4cc(-c5ccc(C)c(C)c5)nn4ccn3c2=O)c1`, the Inhibition is 6.91% in the test with Klebsiella pneumoniae, 7.8% in the test on Candida albicans and -17.96% in the test on Cryptococcus neoformans.

As for `Cc1cc2nn(CC(=O)NCc3ccco3)c(=O)n2c(Nc2ccc(C)c(F)c2)n1`, the Inhibition was 7.94% in the test on Klebsiella pneumoniae, 7.51% in the test on Candida albicans and -7.03% with Cryptococcus neoformans.
